Measurements published in PubChem BioAssay.
The source made the active and inactive calls.

Experiments:
[1] = binders of probe aFSTL3 on microarray, primary screen, stem cell growth factor project, biochemical, small-molecule microarray, fluorescence 635/667 (AID 1064); conditions: higher = more signal;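 also: measures binding of the biotinylated anti-FSTL3 antibody to printed compounds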
[2] = binders from COS7 lysate, DM2A8 probe, primary screen, torsin A project, cell lysate, small-molecule microarray, fluorescence 635/667 (AID 1065); conditions: higher = more signal, COS7 lysate expressing mutant human TOR1A
[3] = binders of probe aFGF2 on microarray, primary screen, stem cell growth factor project, biochemical, small-molecule microarray, fluorescence 635/667 (AID 1067); conditions: higher = more signal;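 also: measures binding of biotinylated aFGF2 protein to printed compounds on slides; z-score merges feature fluorescence and signal-to-noise across triplicate slides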
[4] = binders of probe aFGF10 on microarray, primary screen, stem cell growth factor project, biochemical, small-molecule microarray, fluorescence 635/667 (AID 1071); conditions: higher = more signal;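 also: score merges 667 nm spot intensity and signal to noise from triplicate slides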
[5] = biological target: Neurogenic locus notch homolog protein 2 (Homo sapiens) (UniProt Q04721); assay: Notch2 binders on small-molecule microarrays, primary screen, biochemical, small-molecule microarray, 635 nm fluorescence, stem cell growth factors (AID 1073); conditions: Notch2 binding, higher = more signal
Chain of Neurogenic locus notch homolog protein 2 (Homo sapiens) (Q04721 whole entry, looked up, canonical isoform): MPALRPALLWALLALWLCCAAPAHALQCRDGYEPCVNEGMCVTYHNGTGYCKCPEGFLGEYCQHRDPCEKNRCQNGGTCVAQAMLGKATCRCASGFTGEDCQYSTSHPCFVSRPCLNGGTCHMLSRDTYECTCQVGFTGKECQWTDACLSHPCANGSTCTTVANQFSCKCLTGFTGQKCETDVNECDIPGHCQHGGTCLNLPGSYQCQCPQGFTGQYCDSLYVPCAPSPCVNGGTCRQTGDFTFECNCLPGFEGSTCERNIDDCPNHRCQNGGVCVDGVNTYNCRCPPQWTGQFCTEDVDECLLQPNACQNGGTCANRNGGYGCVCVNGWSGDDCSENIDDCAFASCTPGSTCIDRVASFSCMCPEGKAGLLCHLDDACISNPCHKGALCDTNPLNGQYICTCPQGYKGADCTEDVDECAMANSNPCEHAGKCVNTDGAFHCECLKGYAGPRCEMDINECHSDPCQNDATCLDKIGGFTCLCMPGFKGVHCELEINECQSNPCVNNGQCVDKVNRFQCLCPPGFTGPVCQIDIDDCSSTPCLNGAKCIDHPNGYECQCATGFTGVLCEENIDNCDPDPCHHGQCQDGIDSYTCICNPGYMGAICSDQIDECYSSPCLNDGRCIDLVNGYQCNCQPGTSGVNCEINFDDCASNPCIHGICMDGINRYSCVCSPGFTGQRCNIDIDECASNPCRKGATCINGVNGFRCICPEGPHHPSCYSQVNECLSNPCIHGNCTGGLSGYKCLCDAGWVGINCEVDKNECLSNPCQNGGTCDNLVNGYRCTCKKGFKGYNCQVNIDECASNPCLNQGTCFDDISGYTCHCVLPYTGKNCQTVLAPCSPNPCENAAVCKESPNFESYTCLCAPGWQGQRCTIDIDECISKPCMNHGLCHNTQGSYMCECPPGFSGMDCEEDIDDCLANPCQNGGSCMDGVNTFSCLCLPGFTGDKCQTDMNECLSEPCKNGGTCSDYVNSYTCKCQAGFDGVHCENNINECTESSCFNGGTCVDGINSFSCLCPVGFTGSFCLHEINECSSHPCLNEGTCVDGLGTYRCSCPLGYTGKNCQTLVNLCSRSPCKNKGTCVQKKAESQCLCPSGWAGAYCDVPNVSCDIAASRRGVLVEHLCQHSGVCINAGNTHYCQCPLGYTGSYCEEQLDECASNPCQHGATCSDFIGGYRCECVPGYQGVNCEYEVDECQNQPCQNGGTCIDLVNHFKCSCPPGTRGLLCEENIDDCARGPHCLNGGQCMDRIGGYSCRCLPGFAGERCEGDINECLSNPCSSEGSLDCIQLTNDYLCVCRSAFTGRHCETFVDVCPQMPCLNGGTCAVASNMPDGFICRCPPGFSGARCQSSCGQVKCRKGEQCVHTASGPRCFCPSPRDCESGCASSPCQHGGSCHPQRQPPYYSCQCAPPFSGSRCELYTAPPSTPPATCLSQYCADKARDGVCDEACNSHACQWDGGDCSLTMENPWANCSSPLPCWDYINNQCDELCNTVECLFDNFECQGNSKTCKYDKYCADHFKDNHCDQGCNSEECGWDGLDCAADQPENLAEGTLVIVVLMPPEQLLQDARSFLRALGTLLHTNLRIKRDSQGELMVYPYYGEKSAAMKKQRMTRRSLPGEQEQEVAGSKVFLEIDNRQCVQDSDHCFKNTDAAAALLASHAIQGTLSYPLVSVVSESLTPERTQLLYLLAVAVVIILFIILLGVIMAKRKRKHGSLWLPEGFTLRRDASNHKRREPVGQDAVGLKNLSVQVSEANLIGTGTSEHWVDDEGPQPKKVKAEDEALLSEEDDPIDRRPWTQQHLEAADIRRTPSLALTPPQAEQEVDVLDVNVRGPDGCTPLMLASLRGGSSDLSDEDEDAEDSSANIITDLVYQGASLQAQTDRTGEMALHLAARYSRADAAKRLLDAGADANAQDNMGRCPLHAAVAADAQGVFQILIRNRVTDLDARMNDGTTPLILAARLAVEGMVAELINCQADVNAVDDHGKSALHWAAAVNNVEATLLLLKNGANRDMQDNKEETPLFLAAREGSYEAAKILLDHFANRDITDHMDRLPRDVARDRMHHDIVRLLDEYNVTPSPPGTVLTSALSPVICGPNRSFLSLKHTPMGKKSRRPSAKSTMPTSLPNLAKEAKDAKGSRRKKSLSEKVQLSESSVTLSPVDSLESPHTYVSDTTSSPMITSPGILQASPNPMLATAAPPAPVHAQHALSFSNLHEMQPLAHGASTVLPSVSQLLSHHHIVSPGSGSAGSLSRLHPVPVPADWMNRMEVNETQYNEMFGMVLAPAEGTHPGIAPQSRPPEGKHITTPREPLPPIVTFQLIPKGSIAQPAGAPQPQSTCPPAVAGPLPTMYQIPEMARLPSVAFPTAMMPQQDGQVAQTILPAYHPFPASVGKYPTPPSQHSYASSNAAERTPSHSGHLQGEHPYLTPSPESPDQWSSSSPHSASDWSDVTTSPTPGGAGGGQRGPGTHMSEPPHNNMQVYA

[6] = biological target: Pro-neuregulin-1, membrane-bound isoform (Homo sapiens) (UniProt Q02297); assay: NRG1 binders on small-molecule microarrays, primary screen, psychiatric disease protein project, biochemical, small-molecule microarray, fluorescence 635/667 (AID 1075); conditions: NRG1 binding, 635 nm fluorescence, higher = more signal;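 also: score combines 667 nm spot fluorescence with signal to noise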
Chain of Pro-neuregulin-1, membrane-bound isoform (Homo sapiens) (Q02297 whole entry, looked up, the tested form may be a part, canonical isoform): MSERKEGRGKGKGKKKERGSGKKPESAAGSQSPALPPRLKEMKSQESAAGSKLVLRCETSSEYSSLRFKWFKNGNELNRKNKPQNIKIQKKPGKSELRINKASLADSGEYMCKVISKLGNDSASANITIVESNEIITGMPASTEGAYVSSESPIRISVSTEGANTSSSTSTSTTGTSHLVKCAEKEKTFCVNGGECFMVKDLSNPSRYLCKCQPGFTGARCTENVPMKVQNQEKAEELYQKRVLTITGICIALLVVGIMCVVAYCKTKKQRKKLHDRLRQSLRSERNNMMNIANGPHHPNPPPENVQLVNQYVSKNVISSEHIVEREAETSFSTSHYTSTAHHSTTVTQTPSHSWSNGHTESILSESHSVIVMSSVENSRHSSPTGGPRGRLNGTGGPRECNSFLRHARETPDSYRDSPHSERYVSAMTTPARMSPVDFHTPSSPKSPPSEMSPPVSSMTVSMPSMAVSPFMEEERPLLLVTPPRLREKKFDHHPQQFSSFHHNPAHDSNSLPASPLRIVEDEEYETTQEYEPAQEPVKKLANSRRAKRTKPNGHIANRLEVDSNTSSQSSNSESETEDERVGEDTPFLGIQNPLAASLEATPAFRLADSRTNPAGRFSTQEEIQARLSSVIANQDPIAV

[7] = tested on: Neuregulin-1 EGF-like domain; assay: binders of neuregulin-1 EGF-like domain, primary screen, biochemical, small-molecule microarray, 635 nm fluorescence (AID 1081); conditions: small-molecule microarray binding, higher = more signal;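 also: binding of the protein to compounds printed on small-molecule microarray slides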
[8] = FRG1 promoter luciferase signal modulators, primary screen, FRG1 inhibition for FSHD, cell-based, C2C12 myotubes, firefly/Renilla luciferase, luminescence (AID 1084); conditions: higher = more signal, called active from +8 up or from −8 down
[9] = binders of probe aFST on microarray, primary screen, stem cell growth factor project, biochemical, small-molecule microarray, fluorescence 635/667 (AID 1086); conditions: higher = more signal;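 also: score merges 667 nm fluorescence with signal-to-noise of each printed compound spot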
[10] = binders of probe aHhip on microarray, primary screen, stem cell growth factor project, biochemical, small-molecule microarray, fluorescence 635/667 (AID 1087); conditions: higher = more signal;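 also: score merges spot fluorescence at 667nm with spot signal to noise ratio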
[11] = tested on: PRMT1 (protein arginine N-methyltransferase 1); assay: PRMT1 binders on small-molecule microarrays, primary screen, biochemical, small-molecule microarray, 635 nm fluorescence (AID 1088); conditions: small-molecule microarray binding, higher = more signal;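 also: binding of Prmt1 protein to compounds spotted on small-molecule microarray slides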
[12] = yeast growth modulation, basal conditions, primary screen, YJM789 clinical isolate, OD600, 24 h (AID 1089);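 also: growth of clinical yeast isolate S. cerevisiae YJM 789 seeded 1000 cells per well; test concentration not given here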; conditions: S. cerevisiae YJM789 growth, higher = more signal, called active from +8 up or from −8 down
[13] = fission yeast growth modulation, primary screen, strain 972, OD600, 24 h, no modulator (AID 1090);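 also: basal condition with compound alone and no growth modifier present; test concentration not given here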; conditions: S. pombe 972 growth, higher = more signal, called active from +8 up or from −8 down
[14] = S. cerevisiae growth modulation with rapamycin, primary screen, strain BY4716, OD600, 96 h (AID 1091); conditions: higher = more signal, called active from +8 up or from −8 down; also: test concentration not given here
[15] = biological target: Torsin-1A-interacting protein 2 (Homo sapiens) (UniProt Q8NFQ8); assay: LULL1 binders on small-molecule microarray, primary screen, cell lysate, human LULL1 lysate, 635/667 nm fluorescence (AID 1092); conditions: hLULL1 lysate binding, 635 nm fluorescence, higher = more signal;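 also: probe is lysate of COS7 cells overexpressing human LULL1; score merges per-feature 667 nm fluorescence with signal-to-noise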
Chain of Torsin-1A-interacting protein 2 (Homo sapiens) (Q8NFQ8 whole entry, looked up): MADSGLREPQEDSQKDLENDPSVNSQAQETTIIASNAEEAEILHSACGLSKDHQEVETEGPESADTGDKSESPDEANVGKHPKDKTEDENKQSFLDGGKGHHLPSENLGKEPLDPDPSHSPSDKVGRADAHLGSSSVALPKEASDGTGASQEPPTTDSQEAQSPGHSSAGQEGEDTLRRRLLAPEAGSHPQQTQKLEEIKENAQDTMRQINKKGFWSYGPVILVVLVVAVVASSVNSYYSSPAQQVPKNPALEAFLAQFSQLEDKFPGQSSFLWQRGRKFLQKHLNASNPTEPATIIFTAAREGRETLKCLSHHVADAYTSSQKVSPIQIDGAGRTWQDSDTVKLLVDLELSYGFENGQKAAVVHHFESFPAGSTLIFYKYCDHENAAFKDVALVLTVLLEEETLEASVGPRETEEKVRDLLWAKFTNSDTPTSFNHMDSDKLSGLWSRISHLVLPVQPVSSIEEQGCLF

[16] = E. coli growth modulation, two-sided OD650, primary screen, E. coli filamentation project, strain DRC41, 24 h (AID 1093); conditions: OD650, 24 h, higher = more signal, called active from +8 up or from −8 down;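 also: MC1000 strain lacking acrAB efflux and sulA so SOS filamentation is blocked; test concentration not given here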
[17] = small-molecule microarray binders of probe aLefty2, primary screen, biochemical, biotinylated probe, 635/667 nm fluorescence (AID 1094); conditions: higher = more signal;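 also: score merges spot fluorescence near 667 nm with spot signal-to-noise ratio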
[18] = tested on: Noggin (protein binding on small-molecule microarray); assay: Noggin binders on small-molecule microarray, primary screen, biochemical, 635/667 nm fluorescence (AID 1095); conditions: 635 nm fluorescence, higher = more signal;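 also: score merges 667 nm feature fluorescence with signal to noise over triplicate slides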
[19] = biological target: Neurogenic locus notch homolog protein 3 (Homo sapiens) (UniProt Q9UM47); assay: NOTCH3 binders on small-molecule microarray, primary screen, biochemical, 635/667 nm fluorescence (AID 1096); conditions: NOTCH3 binding, 635 nm fluorescence, higher = more signal
[20] = small-molecule microarray binders of probe aEGFR, primary screen, biochemical, biotinylated probe, 635/667 nm fluorescence (AID 1097); conditions: higher = more signal;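 also: probe is a biotinylated anti-EGFR antibody binding compounds printed on slides; score combines fluorescence near 667 nm and signal to noise of each spot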

Structure (SMILES)	composite z-score [1]	composite z-score [2]	composite z-score [3]	composite z-score [4]	composite z-score [5]	composite z-score [6]	composite z-score [7]	z-score [8]	composite z-score [9]	composite z-score [10]	composite z-score [11]	z-score [12]	z-score [13]	z-score [14]	composite z-score [15]	z-score [16]	composite z-score [17]	composite z-score [18]	composite z-score [19]	composite z-score [20]
O=C1CCCC=C1C(O)COCc1ccccc1 (stereo not given)	-0.356	0.217	-0.214	0.225	-0.263	-0.179	0.332	0.91 (inactive)	-0.302	-0.194	-0.544	0.249 (inactive)	-0.233 (inactive)	0.456 (inactive)	-0.395	0.202 (inactive)	-0.212	0.022	-0.256	-0.142
O=C1CCCC=C1C(O)C1CCCCC1 (stereo not given)	-0.53	0.835	-0.141	0.191	-0.0306	-0.594	-0.593	0.0424 (inactive)	-0.0962	0.0373	-0.784	-0.711 (inactive)	0.214 (inactive)	-0.478 (inactive)	0.2	0.805 (inactive)	-0.0279	-0.0241	0.0627	-0.294
COc1ccc(-c2cnnc(CCCn3ccnc3-c3ccccc3)n2)cc1	-0.368	1.45	-0.121	0.763	0.426	0.278	0.585	0.64 (inactive)	0.117	-0.12	0.576	-0.128 (inactive)	-0.513 (inactive)	1.36 (inactive)	0.662	0.222 (inactive)	-0.125	0.592	0.876	0.137
CCOC(=O)CCN1C(=O)[C@H]2[C@H]3[C@H](O)[C@H](O)CC(=NOCC=C(C)CCC=C(C)C)[C@H]3CC[C@H]2C1=O	-0.137	0.757	-0.0734	-0.274	0.762	-0.601	-1.74	-0.815 (inactive)	0.752	0.0722	0.467	0.273 (inactive)	-0.215 (inactive)	-0.188 (inactive)	0.0139	0.857 (inactive)	0.287	0.386	0.089	0.106
CCN1C(=O)[C@H]2[C@H]3[C@H](O)[C@H](O)CC(=NO[C@H](C)c4cn([C@@H]5COC[C@H]5O)nn4)[C@@H]3CC[C@H]2C1=O	-0.258	0.307	-0.0853	0.307	0.0679	-0.455	-0.14	0.225 (inactive)	0.0423	-0.238	0.489	0.415 (inactive)	1.01 (inactive)	1.36 (inactive)	0.413	0.445 (inactive)	-0.129	-0.127	0.0689	-0.0678
C[C@@H]1CC[C@H]2C(=O)OC(Cc3ccccc3)CN2[C@H]1c1ccc(Br)cc1 (stereo not given in full)	-0.438	-0.441	-0.156	0.578	-0.125	0.485	1.01	-0.156 (inactive)	-0.103	0.0373	1.28	0.127 (inactive)	-6.77 (inactive)	-0.624 (inactive)	1.18	0.823 (inactive)	-0.0923	0.151	0.0343	-0.133
CCN(CC)CC(O)CN1CCCCc2nc(C)c(C)cc21 (stereo not given)	-0.482	1.04	-0.14	0.456	0.635	-0.164	1.07	-1.2 (inactive)	0.101	-0.112	0.357	-1.59 (inactive)	-1.34 (inactive)	-0.425 (inactive)	0.657	-0.0207 (inactive)	-0.343	0.454	0.431	-0.0148
O=C1[C@H]2[C@H]3[C@H](O)[C@H](O)CC(=NO[C@@H]4O[C@H](CO)[C@@H](O)[C@H](O)[C@H]4O)[C@H]3CC[C@H]2C(=O)N1c1ccc(F)cc1F	0.552	0.75	0.0159	0.265	0.51	-0.557	-0.977	0.404 (inactive)	0.437	-0.0296	1.08	-0.484 (inactive)	-0.352 (inactive)	-1.99 (inactive)	0.0348	0.356 (inactive)	-0.128	0.161	0.365	-0.0084
CC(C)CON=C1C[C@@H](O)[C@@H](O)[C@@H]2[C@@H]3C(=O)N(Cc4ccc5c(c4)OCO5)C(=O)[C@@H]3CC[C@@H]12	-0.345	-0.142	0.0138	0.11	-0.0138	0.474	0.814	-0.197 (inactive)	-0.141	0.0659	0.731	-0.12 (inactive)	0.54 (inactive)	-0.409 (inactive)	1.69	-0.38 (inactive)	-0.195	0.697	-0.173	-0.192
COC(=O)[C@H](Cc1ccccc1)NC(=O)[C@@H](C)CO	0.503	0.482	-0.0105	0.417	0.458	-0.35	0.867	0.313 (inactive)	0.53	-0.0672	1.41	-0.152 (inactive)	-0.187 (inactive)	0.22 (inactive)	0.738	-0.503 (inactive)	0.0498	0.441	0.588	0.169
